Compound activity (PubChem BioAssay)
The list is a sample of the results.
aSyn UTR act: Activators via SNCA 5'UTR binding, MLPCN | alpha-synuclein 5'UTR reporter, activators screen | activity score, % (tested at 7.5 µM), hits read low | actives 7.1% (n = 300,000); in the data active = activity score below about -60%
Each line names hits and unclear results; the compound was inactive in the other large screens.

COc1cc(C(=O)N/N=C/C2CC=CCC2)cc(OC)c1OC (stereo unspecified)	none
COc1ccc(-c2nnc(-c3ccc(F)cc3)o2)cc1	aSyn UTR act -152
NNc1nc2ccccc2c(=O)n1Cc1ccccc1	aSyn UTR act -132.7
CCOc1ccc2nc(SCc3cccc(C)c3)nc(C)c2c1	aSyn UTR act -129
N/C(=N\OC(=O)c1cccc2ccccc12)c1cccc([N+](=O)[O-])c1	aSyn UTR act -122.8
O=C(Cc1c[nH]c2ccccc12)N1CCc2ccccc21	aSyn UTR act -62.7
COc1cccc(-c2cc(=O)c3cc(NC(=O)c4ccc(N(C)C)cc4)ccc3[nH]2)c1	none
Cc1cc(N2CCCCC2)nc2ccc(NC(=O)CCC(=O)NCCC(C)C)cc12	aSyn UTR act -131
COc1cc(/C=N/OCC(=O)Nc2cc(C)cc(C)c2)ccc1OCc1ccc(Cl)cc1	aSyn UTR act -128.2
Cc1c(C(=O)Nc2ccc3c(c2)OCO3)oc2ccccc12	aSyn UTR act -137
Cn1c(O)c(N=Nc2nc(-c3ccccc3)cs2)c2ccccc21	aSyn UTR act -126.2
N/C(=N\OC(=O)Nc1ccccc1)c1ncc(C(F)(F)F)cc1Cl	aSyn UTR act -115.3
Oc1ccccc1/C=N/Nc1cccc2cccnc12	aSyn UTR act -234
COc1ccccc1/C=C/C(=O)c1ccccc1	aSyn UTR act -154.9
O=C(Nc1nc2ccccc2s1)c1c(F)cccc1Cl	aSyn UTR act -86
CCCCNC(=O)c1cc(-c2ccc3c(c2)OCO3)on1	aSyn UTR act -66
Cc1ccc(COc2ccc(-c3nnco3)cc2)cc1	aSyn UTR act -118
COCCCNC(=S)Nc1ccc2c(c1)OCCO2	aSyn UTR act -116
O=[N+]([O-])c1ccc(N/N=C/c2cccc(O)c2)cc1	aSyn UTR act -171
Cc1occc1C(=O)NN=C1C2CC3CC(C2)CC1C3	aSyn UTR act -141
COCCCNC(=O)c1cc2c(-c3ccc(Cl)cc3)nn(C)c2s1	aSyn UTR act -72
Cc1c(C(=O)NNC(=S)Nc2cccc(Cl)c2)nnn1-c1ccccc1	aSyn UTR act -69
C/C(=N\Nc1ccccc1[N+](=O)[O-])c1ccc(N2CCOCC2)cc1	aSyn UTR act -82
c1ccn2cc(CSC3=NCCS3)nc2c1	aSyn UTR act -118.2
C(=N\Nc1nc2ccccc2s1)/c1ccco1	aSyn UTR act -80
O=C(CNC(=O)c1ccccc1Br)N/N=C/c1cc(Br)ccc1O	none
Cc1cc(C(=O)CSc2nncs2)c(C)n1-c1ccc2c(c1)OCO2	aSyn UTR act -153.1
CCOc1cccc(C(=O)NC(=S)Nc2ccc(N3CCN(CC)CC3)cc2)c1	aSyn UTR act -80.3
C/C(=N\Nc1ncnc2sc(C)c(C)c12)c1ccccn1	none
Cc1c(Br)c(O)c(Br)c(O)c1/C=N/n1c(-c2ccccc2)n[nH]c1=S	none
COc1ccc2c(c1)CCc1c(C(=O)N3CCOCC3)noc1-2	aSyn UTR act -161.8
CCN(CC)c1ccc(/C=N/Nc2nc3ccccc3[nH]2)c(O)c1	none
O=C(COc1ccc(Cl)cc1[N+](=O)[O-])NC1CCCCC1	aSyn UTR act -119
Cc1nc(-c2ccc(NC(=O)c3ccccc3C)cc2)cs1	aSyn UTR act -123
COCCCn1c(SCC(=O)Nc2ccc(C(C)=O)cc2)nc2ccccc2c1=O	aSyn UTR act -84.0
Cc1ccc(-c2cc(C(=O)NCc3cccs3)no2)cc1	aSyn UTR act -122.3
C=C(C)CSc1nnc(-c2cccc(Cl)c2)n1N	aSyn UTR act -85
COc1cc(SC)ccc1C(=O)NCCOc1ccc(F)cc1	aSyn UTR act -150
Cc1csc(NC(=O)Cc2c(F)cccc2Cl)n1	aSyn UTR act -131
CCCc1cc(C(=O)Nc2cc(C)ccc2O)no1	aSyn UTR act -250
O=C(N/N=C/c1cccc(F)c1)c1csc2c1CCCC2	aSyn UTR act -144
CC(C)c1ccc(NC(=O)COc2ccccc2)cc1	aSyn UTR act -124
COc1ccc(C(=O)/C=C/c2cn(CC(O)CN3CCN(C)CC3)c3ccccc23)cc1OC (stereo unspecified)	aSyn UTR act -62
COc1ccc(-n2c(-c3ccc(Br)cc3)c[n+]3c2CCc2ccccc2-3)cc1	aSyn UTR act -91
CN1CCN(c2nc(-c3ccc(Br)cc3)nnc2-c2ccccc2)CC1	aSyn UTR act -123
O=C(CSc1nc(-c2ccccc2)cs1)NCCN1C(=O)CSC1=O	aSyn UTR act -70.5
CCOC(=O)c1sc(NC(=O)c2sccc2C)cc1C	aSyn UTR act -82
S=C(Nc1cccc2ccccc12)NC1CCCCC1	aSyn UTR act -195.3
O=C(c1ccco1)N1CCN(c2ncnc3c2cnn3-c2ccccc2)CC1	aSyn UTR act -94
O=C1Nc2ccccc2S/C1=C\C(=O)N1CCCC1	aSyn UTR act -140
c1cncc(CNc2cccc(-c3nc4ccccc4[nH]3)c2)c1	aSyn UTR act -145
Cc1nnc(NC(=O)Nc2cccc(Cl)c2)s1	aSyn UTR act -122.5
Cc1ccnc(NC(=O)c2cccc(OC(F)F)c2)n1	aSyn UTR act -77.4
O=C(CSc1ccccc1)N1CCc2ccccc21	aSyn UTR act -113.4
Cc1ccc(/C=C2\SC(=S)N(CCCC(=O)NC3CCCC3)C2=O)cc1	none
Cc1cc(=O)oc2cc(NC(=O)C3CCCC3)ccc12	aSyn UTR act -85.2
CC(=O)Nc1c(C(=O)Nc2ccc3c(c2)OCO3)oc2ccccc12	aSyn UTR act -88
O=C(O)c1cccc(Nc2ncnc3c2cnn3-c2ccccc2)c1	aSyn UTR act -100.9
O=C(NCC1CCCO1)c1cc(-c2ccccc2F)no1 (stereo unspecified)	aSyn UTR act -204.4
COc1cccc(C(=O)Nc2cccc(SC)c2)c1	aSyn UTR act -156.0
N#Cc1c(-c2ccccc2)ccnc1Oc1ccccc1	aSyn UTR act -75
Cc1cccc(C(=O)Nc2nnc(SCC(=O)NCc3ccco3)s2)c1	aSyn UTR act -101
CCOc1ccc(NC(=S)NNC(=O)c2cc(Br)ccc2Cl)cc1	aSyn UTR act -109
O=C(COc1ccccc1)Nc1ccc(N2CCCCC2)cc1	aSyn UTR act -74
Cc1c(C(=O)NCCC2=CCCCC2)cccc1[N+](=O)[O-]	aSyn UTR act -90
Cc1ccc(-c2nn3c(C)nnc3s2)cc1NC(=O)c1cccs1	aSyn UTR act -64
CCN(CC)c1ccc(/C=N/NC(=O)c2c(Cl)cnn2C)c(O)c1	none
CC(C)Oc1ccccc1C1CC(=O)Nc2cc3c(cc21)OCO3 (stereo unspecified)	none
Cc1ccc2c(c1)N=C(c1ccc(Cl)cc1)CO2	aSyn UTR act -152.0
CNc1nc(-c2ccccc2)[n+](-c2ccc(C)cc2)s1	aSyn UTR act -115.6
Cc1ccn2cc(CSc3ccccc3N)nc2c1	aSyn UTR act -97
O=C(Nc1nnc(-c2ccc(Cl)s2)o1)C1CCCCC1	aSyn UTR act -63
O=[N+]([O-])c1cccc(N/N=C/c2cccc3ccccc23)c1	aSyn UTR act -91
COc1cc(NC(=O)c2ccccc2Cl)ccc1NC(=O)c1ccco1	aSyn UTR act -195
CCCc1cc(C(=O)Nc2ccccc2C(=O)OC)no1	aSyn UTR act -71
Cc1ccc(-c2nnc(-c3ccccc3)o2)cc1	aSyn UTR act -77
C=CCSc1n[nH]c(-c2ccccc2)n1	aSyn UTR act -100
COc1cccc(C(=O)Nc2ccc(Cl)c(C(F)(F)F)c2)c1	aSyn UTR act -108.2
COc1cccc(C2=CC(c3ccc(N(C)C)cc3)n3ncnc3N2)c1 (stereo unspecified)	aSyn UTR act -72
COc1cc(/C=N/Nc2nc(Nc3ccccc3)nc(-n3nc(C)cc3C)n2)cc(OC)c1OC	aSyn UTR act -67.6
COc1ccc2cc(CCNC(=O)c3cccs3)c(=O)[nH]c2c1	aSyn UTR act -137.6
Cc1ccc2c(CNCc3ccco3)cc(=O)oc2c1	aSyn UTR act -65
CCCc1c(C(=O)N/N=C/c2ccc(OC)c(OCc3ccccc3)c2)nnn1-c1nonc1N	aSyn UTR act -95
Cc1ccc(OCCSc2ncccn2)c(C)c1	aSyn UTR act -77.5
COc1cccc(-c2nn(C)c3sc(C(=O)NCCCN(C)Cc4ccccc4)cc23)c1	aSyn UTR act -76
Cc1cccc(C(=O)Nc2cccc(OC(=O)c3cccc(C)c3)c2)c1	aSyn UTR act -115.4
Cc1cccnc1NC(=S)Nc1ccc(Cl)c(Cl)c1	aSyn UTR act -142
